# BoNT-F LC inh: inhibitors of Botulinum neurotoxin F light chain protease; Multiplex microsphere protease cleavage assay, flow cytometry; actives 0.22% (n = 360,000); inhibition, % at 10 µM; in the data active means inhibition above about 35%, passing the limit was not always enough; inconclusive means no clear call, values can overlap the other calls
# Anthrax LF inh2: anthrax lethal factor protease inhibition | P15917 | multiplex microsphere protease cleavage assay, LF | inhibition, % at 10 µM | actives 0.12% (n = 360,000)
# Target sequence (P15917 whole entry, looked up): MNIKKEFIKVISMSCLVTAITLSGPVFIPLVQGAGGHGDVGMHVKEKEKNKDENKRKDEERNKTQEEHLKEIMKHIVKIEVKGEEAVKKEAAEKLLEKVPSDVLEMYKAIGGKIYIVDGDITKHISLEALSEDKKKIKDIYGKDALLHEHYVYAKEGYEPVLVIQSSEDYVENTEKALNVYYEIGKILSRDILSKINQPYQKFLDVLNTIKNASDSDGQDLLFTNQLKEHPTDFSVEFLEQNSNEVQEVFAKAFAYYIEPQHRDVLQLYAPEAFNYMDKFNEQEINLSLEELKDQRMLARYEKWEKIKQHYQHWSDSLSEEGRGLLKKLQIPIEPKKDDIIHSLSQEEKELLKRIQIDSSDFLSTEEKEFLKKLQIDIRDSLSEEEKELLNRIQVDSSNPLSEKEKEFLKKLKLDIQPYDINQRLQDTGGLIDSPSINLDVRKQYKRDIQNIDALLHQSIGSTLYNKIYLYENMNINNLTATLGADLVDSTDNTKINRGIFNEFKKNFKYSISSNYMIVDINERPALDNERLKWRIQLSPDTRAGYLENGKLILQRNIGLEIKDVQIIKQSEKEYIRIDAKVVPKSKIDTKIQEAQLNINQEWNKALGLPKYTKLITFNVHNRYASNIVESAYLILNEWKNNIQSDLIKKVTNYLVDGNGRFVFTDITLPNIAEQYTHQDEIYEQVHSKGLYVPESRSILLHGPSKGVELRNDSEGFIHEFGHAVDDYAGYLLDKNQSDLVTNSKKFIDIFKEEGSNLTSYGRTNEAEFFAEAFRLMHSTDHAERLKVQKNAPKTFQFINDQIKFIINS
# CCHF vOTU inh: CCHFV vOTU protease inhibition; Pep-AMC fluorescence; inhibition, % at 11.5 µM; actives 0.55% (n = 370,000); AID 651958; in the data active means inhibition above about 30%
# BoNT A protease: blocks Botulinum neurotoxin A light chain protease | inhibition, % at 10 µM | actives 0.17% (n = 360,000) | multiplex microsphere protease substrate cleavage, flow cytometry
# Bead autofluor: counter-screen for toxin protease inhibitors: compound fluorescence. compound autofluorescence counterscreen, microsphere flow cytometry; active compounds read high. fluorescence intensity (no concentration beside the values). actives 3.1% (n = 360,000). AID 624483; in the data active means fluorescence intensity above about 16000; inconclusive means no clear call, values can overlap the other calls
# 3CLpro inhibitor: SARS-CoV 3CLpro protease inhibition; AID 1706; P0C6X7; actives 0.14% (n = 290,000); recombinant SARS-CoV 3CLpro, quenched FRET peptide cleavage; inhibition, % at 6 µM; in the data active means inhibition above about 12%
# Hits are given with their value; i = inactive; ? = inconclusive; nt = not tested or not shown. Hits are enriched below; roughly 3.9% of the tested compounds scored in any of these assays. Unless noted, no stated cut-off is given here; in the data, active means inhibition above about 30%; inconclusive means no clear call, values can overlap the other calls; inactive means below that.
SMILES,BoNT-F LC inh,Anthrax LF inh2,CCHF vOTU inh,BoNT A protease,Bead autofluor,3CLpro inhibitor
CCOC(=O)c1cc(-c2ccc(Cl)cc2)nc2c1c(C)nn2CCC#N,i,i,i,i,i,i
COC(=O)C1CSc2[nH]c(=O)sc2C1c1ccccc1 (centres undefined),i,i,i,i,23079,i
O=C(Nc1cccc(C(F)(F)F)c1)N1CCN(C(=O)Nc2cccc(C(F)(F)F)c2)CC1,i,i,i,i,22460,i
COc1ccc(NC(=O)c2cc(S(=O)(=O)N3CCCCC3)ccc2N2CCCCC2)cn1,i,i,i,i,23676,i
Cc1ccccc1-c1cccc2c3c([nH]c12)[C@@H]1C[C@H]2[C@@H](CN1CC3)[C@H](C)ON2C,nt,nt,i,nt,nt,nt
O=C(NCc1ccc(F)c(F)c1)C1C2C=CC3(CN(Cc4ccccc4)C(=O)C13)O2 (centres undefined),nt,nt,i,nt,nt,nt
Cc1cc(C(F)(F)F)nc(SCC(=O)Nc2ccccc2)n1,i,i,i,?,22832,i
COC(=O)CSc1cc(C)nc(SC)n1,i,i,i,i,20467,i
Cc1noc(C)c1CSc1nc2sc(C)c(C)c2c(=O)n1-c1ccccc1,i,i,i,i,i,i
O=C(CCSCCc1ccccn1)Nc1ccc(Br)cn1,i,i,i,i,23488,i
O=C(Nc1ccc(F)cc1)OCc1cn(Cc2cccc(Cl)c2)nn1,nt,nt,i,nt,nt,nt
O=S(=O)(NCc1ccc2c(c1)OCO2)c1ccc2oc3ccccc3c2c1,i,i,i,i,16406,i
COC(=O)[C@]12C[C@H](CC(=O)NCCCN3CCCC3=O)C(=O)N(Cc3ccc(Cl)cc3Cl)C1=C[C@H](C(C)(C)C)O[C@@H]2C,nt,nt,i,nt,nt,nt
CC(C(=O)NCC1CCCO1)N(C(=O)c1snc(C(N)=O)c1N)c1cccc(F)c1 (centres undefined),i,i,i,i,i,i
O=C(NC1CCCCC1)C(c1ccc(O)cc1)N(CC1CCCO1)C(=O)C1COc2ccccc2O1 (centres undefined),i,i,i,i,20282,i
N#CCCN1CCN(C(=S)c2ccc(-c3ccc(Cl)cc3)o2)CC1,i,i,nt,?,20131,i
Cc1cccc(NC(=O)c2ccccc2-c2ccccc2)c1,i,i,i,i,i,i
Cc1ccc(-c2nnc(SCC(=O)NC3CCCC3)n2N)cc1,i,i,i,i,i,nt
CC(C)CC(=O)N1CCN(c2ccc([N+](=O)[O-])c(NCc3ccccc3)c2)CC1,i,i,31,i,i,i
C#CCNC(=O)C[C@H]1C[C@@]2(C(=O)OC)C(=C[C@H](C3CCCC3)O[C@@H]2C)N(Cc2ccccc2)C1=O,nt,nt,i,nt,nt,nt
O=S1(=O)c2ccc(Br)cc2OC[C@@H](Cc2ccccc2)N1Cc1cn(Cc2ccccc2)nn1,nt,nt,i,nt,nt,nt
O=c1c2c([N+](=O)[O-])cc([N+](=O)[O-])cc2sn1-c1ccc(Br)cc1,i,i,nt,i,i,i
CCOC(=O)c1cc(-c2ccc(C)cc2)n(CCC(=O)NCCN(C)C)c1C,i,i,i,i,22889,i
Cc1ccc(Oc2ncnc(N)c2[N+](=O)[O-])cc1,i,i,i,i,i,i
C/C(=N\NC(=O)c1ccccc1O)c1c(O)cc(C)oc1=O,i,i,i,i,17536,i
SMILES,BoNT-F LC inh,Anthrax LF inh2,CCHF vOTU inh,BoNT A protease,Bead autofluor,3CLpro inhibitor
O=c1nc(N(c2ccccc2)c2ccccc2)[nH]c(=O)[nH]1,i,i,i,?,20223,i
CN(CCc1ccccn1)C(=O)Nc1ccc(Cl)cc1,i,i,i,i,17188,i
O=C(Nc1ccc(O)cc1)c1cc(S(=O)(=O)N2CCCC2)ccc1Cl,i,i,i,i,20180,i
COc1ccc(CCNC(=O)Cn2cnc3c(cnn3-c3ccccc3Cl)c2=O)cc1OC,i,i,i,i,21068,i
COC(=O)C1=C(C)N(Cc2ccc(C(F)(F)F)cc2)C(=NCc2ccc(C(F)(F)F)cc2)NC1c1ccccc1 (centres undefined),nt,nt,i,nt,nt,nt
COc1ccc(Nc2nc(-c3c(C)nc4ncccn34)cs2)cc1,i,i,i,i,i,i
Cn1cnnc1SCC(=O)Nc1ccc2nc(SCc3cccc4ccccc34)sc2c1,i,i,i,i,i,i
COc1ccccc1CNC(=O)c1ccc(S(=O)(=O)N2CCCC2)cc1,i,i,i,i,24898,i
CCN(CC)C(=O)CC[C@@H]1CC[C@]2(CCCN(Cc3ccccn3)C2)O1,nt,nt,i,nt,nt,nt
CCOC(=O)c1c(Nc2ccc(OC)cc2)n[nH]c1C,nt,nt,i,nt,nt,nt
CC(=O)Nc1cccc(NC(=O)C2C3C=CC(C3)C2C(=O)O)c1 (centres undefined),i,i,i,i,i,i
COc1ccc(CCNC(=O)Cn2ncc3c2-c2cc(C)ccc2OC3)cc1,nt,nt,i,nt,nt,nt
CCCN(CC1CC1)c1nc(C)nc2c1nnn2Cc1ccccc1,nt,nt,i,nt,nt,nt
COc1ccccc1NC(=O)Nc1ccc(Br)cn1,i,i,i,i,i,i
COc1ccc(C(=O)CSc2n[nH]c(-c3ccco3)n2)cc1,i,i,i,i,17016,i
O=C(NCCN1CCOCC1)C1CCC(=O)N1Cc1ccc(F)cc1 (centres undefined),i,i,i,i,24197,i
COc1ccc(C(=O)NCc2cccnc2)cc1S(=O)(=O)N1CCOCC1,i,i,i,?,21445,i
C=CCOc1ccc(/C(CC)=N/O)c(OC)c1,i,i,i,?,23301,i
Cc1nn2c(N3CCN(C4CCCC4)CC3)cc(C(C)(C)C)nc2c1-c1ccccc1,i,i,i,?,23963,i
NC(=NCc1ccc2c(c1)OCO2)NC(=O)c1ccccc1,45,i,i,i,i,i
CCN1CCc2c(sc(NC(=S)NC(=O)c3ccc(Cl)cc3)c2C(N)=O)C1,?,i,i,i,16287,i
CC(CCN1CCC(C(O)(c2ccccc2)c2ccccc2)CC1)Oc1cc(F)cc(F)c1 (centres undefined),nt,nt,i,nt,nt,nt
Brc1ccc2nc(-c3ccc(CN4CCC(c5nc6ccccc6[nH]5)CC4)cc3)c(-c3ccccc3)nc2c1,nt,nt,i,nt,nt,nt
Cc1nc(N)c(C#N)c(-c2cccnc2)c1C,i,i,i,i,i,i
CC(Cc1ccccc1)NC(=O)C1(c2ccccc2)CCOCC1 (centres undefined),i,i,i,?,22824,i
SMILES,BoNT-F LC inh,Anthrax LF inh2,CCHF vOTU inh,BoNT A protease,Bead autofluor,3CLpro inhibitor
COC(=O)/C=C1\Nc2ccc(Cl)cc2C(=O)NC1=O,nt,nt,i,nt,nt,nt
CCOC(=O)COc1ccc(C(C)c2ccc(NC(=O)OC(C)(C)C)cc2)cc1 (centres undefined),nt,nt,i,nt,nt,nt
CCOc1ccc(C2c3[nH]c4ccccc4c3C[C@H]3C(=O)N(C4CC4)CC(=O)N23)cc1OC (some centres undefined),i,i,i,i,i,i
CN(CCO)c1cccc2c1S(=O)(=O)N(Cc1cn(Cc3ccc(Cl)cc3)nn1)Cc1ccccc1O2,nt,nt,i,nt,nt,nt
COC(=O)Cn1c(=NC(=O)c2cc(-c3cccs3)nc3ccccc23)sc2cc(S(N)(=O)=O)ccc21,i,i,i,38,i,i
C=CCn1c(SCC)nc2sc3c(c2c1=O)CCc1ccccc1-3,i,i,i,i,17250,i
C=CCN(CC#CC1=CCCCC1)CC1CC1,nt,nt,i,nt,nt,nt
C=CCn1c(O)c(C(CC)=Nc2ccc3c(c2)CCC3)c(=O)[nH]c1=O,i,i,i,i,i,i
COc1ccc(CCNC(=O)c2cnn(-c3ccccc3)c2N)cc1OC,nt,nt,i,nt,nt,nt
